This is a sample that favours compounds with a hit; in the whole collection about 4.1% have one here.
BoNT A protease: BoNT/A light chain protease inhibitors, primary screen, biochemical, flow cytometry, MLPCN library; Botulinum neurotoxin type A light chain protease (Clostridium botulinum A str. ATCC 3502); multiplex microsphere protease substrate cleavage; inhibition, % at 10 µM; 360,000 tested, 0.17% active; AID 588499, 2011
VHR inh abs: VHR1 phosphatase inhibitors, primary screen, biochemical, absorbance, uHTS; Dual specificity protein phosphatase 3 (Homo sapiens), P51452; recombinant VHR phosphatase, pNPP absorbance; inhibition, % at 13.3 µM; 290,000 tested, 0.52% active; in the data active = inhibition above about 50%
MazEF act: activators of E. coli MazEF toxin-antitoxin RNase, primary screen, biochemical, fluorescence, uHTS; Endoribonuclease toxin MazF (Escherichia coli (strain K12)), P0AE70; FAM/BHQ RNA-DNA oligo cleavage fluorescence, 5 h; activation, % at 20 µM; 350,000 tested, 0.32% active; AID 504720, 2011; in the data active = activation above about 50%
Anthrax LF inh2: Bacillus anthracis LF protease inhibitors, primary screen, biochemical, multiplex microsphere, MLPCN library. AID 588501, 2011. Lethal factor (Bacillus anthracis), P15917. 360,000 tested, 0.12% active. inhibition, % at 10 µM. multiplex microsphere protease cleavage assay
Bead autofluor: counter-screen for toxin protease inhibitors: compound fluorescence. compound autofluorescence counterscreen, microsphere flow cytometry; hits give high values. fluorescence intensity (test concentration not listed). 360,000 tested, 3.1% active; in the data active = fluorescence intensity above about 16000; inconclusive = no clear call, values can overlap the other calls
BoNT F protease: BoNT/F light chain protease inhibitors, primary screen, biochemical, flow cytometry, MLPCN library; Botulinum neurotoxin type F light chain protease (Clostridium botulinum); Multiplex microsphere protease cleavage assay; 360,000 tested, 0.22% active; inhibition, % at 10 µM; in the data active = inhibition above about 35%, passing the limit was not always enough; inconclusive = no clear call, values can overlap the other calls
Numbers stand for hits; n = inactive; u = inconclusive; x = not tested or not shown. Cut-off read from the data, not from the text of the source, unless noted: active = inhibition above about 30%; inconclusive = no clear call, values can overlap the other calls; inactive = below that.

SMILES	BoNT A protease	VHR inh abs	MazEF act	Anthrax LF inh2	Bead autofluor	BoNT F protease
O=C(NCc1ccco1)c1cc(-c2ccco2)on1	u	n	n	n	16474	n
CCCc1nnc(SCC(=O)NC2CCCCC2)n1CCOC	n	n	n	n	n	n
COc1ccc(CNCC(O)(c2ccc(F)cc2)c2ccc(F)cc2)cc1OC	n	n	n	n	n	n
C=CCN1C(=O)C(CC(=O)Nc2ccc(OC)cc2)N(Cc2ccco2)C1=S (configuration not stated)	u	n	n	n	22980	n
CC(=O)Nc1cc2c(cc1Br)-c1ccccc1C2	n	x	n	n	n	n
Nc1ccc(Br)cc1	x	x	n	x	x	x
CCOc1ccc(NC(=O)CSc2nnc(C3CC3)n2C2CC2)cc1	n	x	n	n	u	n
CN(C)c1nc(N2CCN(c3ccc(F)cc3)CC2)c(C#N)c(=O)o1	u	n	n	u	u	u
COc1ccc(NC(=O)CCNS(=O)(=O)c2cc(Br)ccc2Br)cc1S(N)(=O)=O	n	n	n	n	n	n
CC1=C(C(=O)N(C)C)CC(CC(=O)NCCCCc2ccccc2)C(=O)N1Cc1ccccc1 (configuration not stated)	n	x	n	n	n	n
COc1ccc(C(=O)N(C)C2CCN(C)CC2)cc1S(=O)(=O)Nc1cc(Cl)ccc1Cl	x	52	n	x	x	x
Cc1ccc(CSc2ncnc3c2cnn3Cc2ccccc2)cc1C	n	n	n	n	21383	n
CCN1C(=O)C(CC(=O)Nc2ccc(OC)cc2)N(Cc2cccnc2)C1=S (configuration not stated)	n	n	n	n	n	n
Cc1cccc(/C=N\Nc2cn[nH]c(=O)c2Cl)c1	n	n	n	n	17627	n
COC(=O)C1=C(C)NC(=O)C1(NS(=O)(=O)c1ccc(NC(C)=O)cc1)C(F)(F)F (configuration not stated)	n	n	n	n	19985	n
Cc1cc(OCc2nn[nH]n2)c2c3c(c(=O)oc2c1)CCC3	n	n	n	n	19295	n
O=C(NCC(=O)N1CCCCCC1)c1ccc(Cl)cc1	n	n	n	n	n	n
CCOc1ccc(N2C(=O)CC(N(Cc3ccco3)C(=O)CC)C2=O)cc1 (configuration not stated)	n	n	n	n	n	n
COc1cccc(C(=O)c2ccccc2C(=O)O)c1	n	x	x	n	n	n
Cc1cccc(C)c1NC(=O)Cn1c(=O)n(CCC(=O)NCc2ccco2)c(=O)c2sccc21	n	n	n	n	20666	n
CC(=O)Nc1ccc(NC(=O)CC2Nc3cccc4cccc(c34)NC2=O)cc1 (configuration not stated)	x	n	n	x	x	x
CN(C)S(=O)(=O)c1ccc(S(=O)(=O)N(Cc2ccco2)Cc2ccccc2Cl)cc1	n	n	n	n	n	n
CC1(C)CC(=O)c2c(O)cc(OCc3ccc([N+](=O)[O-])cc3)cc2O1	u	n	n	n	24979	n
COCc1ccc(-c2c(-c3cc(OC)cc(OC)c3)oc(=O)c3cc(OC)c(OC)cc23)cc1	n	x	n	n	n	n
COc1ccc(NC(=O)CC2C(=O)N(CCc3ccccc3)C(=S)N2Cc2cccnc2)cc1 (configuration not stated)	n	n	n	n	20810	n
SMILES	BoNT A protease	VHR inh abs	MazEF act	Anthrax LF inh2	Bead autofluor	BoNT F protease
CC(Sc1nc2ccccc2o1)C(=O)O (configuration not stated)	n	n	n	n	20941	n
CCNS(=O)(=O)c1ccc(Br)c(OC)c1	n	n	n	n	20265	n
COc1ccc(S(=O)(=O)Nc2cccc(Cl)c2)cc1OC	n	n	n	n	20245	n
Clc1ccc(-n2ncc3c(NCCN4CCOCC4)ncnc32)cc1	n	n	n	n	n	n
O=C(NCc1ccccn1)c1ccccc1Cl	u	n	n	n	23233	n
O=C(Nc1ccc2nc(-c3ccccc3)[nH]c2c1)c1ccco1	n	n	n	n	n	n
O=C(O)c1[nH]c2ccccc2c1NS(=O)(=O)Cc1ccccc1	n	n	n	n	16578	n
CSc1nncc(=O)[nH]1	n	n	n	n	21213	n
CS(=O)(=O)N(CC(=O)Nc1ccccc1Sc1ccccc1)C1CCCCC1	u	n	n	n	22169	n
CCOC(=O)C(=O)c1c(-c2ccc(C)cc2)nc2ccccn12	n	n	n	n	n	n
CCN(CC)C(=O)CSc1nnc(CCNC(=O)OC(C)(C)C)o1	n	n	n	n	23519	n
CC(Sc1nnc(-c2ccco2)o1)C(=O)NCCC1=CCCCC1 (configuration not stated)	n	n	n	n	n	n
Cc1c(OCc2nn[nH]n2)ccc2c3c(c(=O)oc12)CCC(C)C3 (configuration not stated)	u	n	n	n	22299	n
COC(=O)CCC(=O)Nc1ccc(Cl)c(Cl)c1	n	n	n	n	n	n
O=C(N/N=C/C=C/c1ccccc1[N+](=O)[O-])c1ccncc1	n	n	n	u	n	56
O=C(NC(NCc1cccnc1)C(Cl)(Cl)Cl)c1cccc2ccccc12 (configuration not stated)	n	54	n	n	n	n
Cc1cc(SCC(=O)c2cccs2)nc2c(C)cccc12	n	n	n	n	16902	n
O=C(CSc1nnc(-c2cccnc2)n1Cc1ccco1)Nc1cccc(O)c1	n	n	n	n	n	n
O=C(Nn1c(C2CC2)nc2ccccc2c1=O)c1ccco1	n	n	n	n	20747	n
Cc1ccc(CSc2ncnc3c2cnn3Cc2ccccc2)cc1	n	n	n	n	n	n
COc1ccccc1N1CCN(CC(=O)Nc2ccc(Cl)c(C(F)(F)F)c2)CC1	n	n	n	n	16616	n
O=[N+]([O-])c1cc(/C=N/OCc2c(Cl)cccc2Cl)ccc1N1CCOCC1	n	n	n	n	22744	n
CCOC(=O)C1=C(N)OC2=C(C(=O)CCC2)C12C(=O)N1c3c(ccc(C)c32)C(C)=CC1(C)C (configuration not stated)	n	n	n	n	n	n
Cn1cccc1/C=C1\SC(=O)N(c2ccccc2)C1=O	n	n	88	n	n	n
COc1ccc(CNC(=O)COC(=O)c2c(NC(C)=O)sc(C)c2C)cc1OC	n	x	n	n	n	n
Cc1cc(C)n(-c2ccccc2[N+](=O)[O-])n1	n	n	n	n	n	n
O=C(COc1ccc(S(=O)(=O)NC2CCCCC2)cc1Cl)N1CCN(c2ccccc2)CC1	u	n	n	n	22544	n
COc1ccc(CC(=O)NNC(=O)c2ccco2)cc1OC	n	n	n	n	n	n
COCCNC(=O)CN1N=C(c2ccc(C)cc2)CCC1=O	n	n	n	n	n	u
